Screen size: about 5,500 compounds; about 2,000 (36%) were called active. Inconclusive results (about 18%) are left out. Rule as the data show it: active = normalized growth mostly below about 0.91 (no sharp cut-off); inconclusive = no clear call, values can overlap the other calls; inactive = mostly above about 0.92. Some of the results follow.
Assay: chemical genetic growth profiling, strain panel (AID 1159580);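 also: tested at 20 µM; growth read once vehicle control cultures reached saturation at 30 °C; 1 = growth at the plate median or of vehicle wells; lower values mean less growth of the strain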
Conditions: S. cerevisiae deletion strains, growth OD

Measured: normalized growth

CC1=C(/C=C/C(C)=C/C=C/C(C)=C/C=C/C=C(C)/C=C/C=C(C)/C=C/C2=C(C)C(=O)C(O)CC2(C)C)C(C)(C)CC(O)C1=O (stereo not drawn)
active: locus YBR171W, strain sec66, stronger effect = lower value 1.11 [resistant] | locus YKR026C, strain gcn3, stronger effect = lower value 1.08 [resistant]
inactive: locus YAL021C, strain ccr4, stronger effect = lower value 1.04 | locus YAL026C, strain drs2, stronger effect = lower value 1.07 | locus YAL030W, strain snc1, stronger effect = lower value 1.03 | locus YBL061C, strain skt5, stronger effect = lower value 1.03 | locus YBR009C, strain hhf1, stronger effect = lower value 1.05 | locus YBR021W, strain FUR4, stronger effect = lower value 0.962 | locus YBR023C, strain chs3, stronger effect = lower value 1.03 | locus YBR229C, strain ROT2, stronger effect = lower value 0.942 | locus YBR231C, strain swc5, stronger effect = lower value 1.05 | locus YBR279W, strain paf1, stronger effect = lower value 1.02 | locus YCL011C, strain gbp2, stronger effect = lower value 1.04 | locus YCL016C, strain dcc1, stronger effect = lower value 1.02 | locus YCL029C, strain bik1, stronger effect = lower value 0.973 | locus YCL061C, strain MRC1, stronger effect = lower value 1.07 | locus YCL069W, strain vba3, stronger effect = lower value 1.05 | locus YCR088W, strain abp1, stronger effect = lower value 1.06 | locus YDL005C, strain med2, stronger effect = lower value 1.05 | locus YDL035C, strain GPR1, stronger effect = lower value 0.939 | locus YDL040C, strain nat1, stronger effect = lower value 1.01 | locus YDL074C, strain BRE1, stronger effect = lower value 0.981 | locus YDL101C, strain DUN1, stronger effect = lower value 0.986 | locus YDL185W, strain tfp1, stronger effect = lower value 0.964 | locus YDL192W, strain arf1, stronger effect = lower value 0.988 | locus YDR001C, strain nth1, stronger effect = lower value 1.07 | locus YDR069C, strain doa4, stronger effect = lower value 1.04 | locus YDR101C, strain arx1, stronger effect = lower value 0.985 | locus YDR137W, strain rgp1, stronger effect = lower value 1.02 | locus YDR159W, strain sac3, stronger effect = lower value 1.04 | locus YDR162C, strain NBP2, stronger effect = lower value 0.947 | locus YDR195W, strain ref2 1.12 | locus YDR297W, strain sur2, stronger effect = lower value 1.03 | locus YDR318W, strain mcm21, stronger effect = lower value 0.983 | locus YDR334W, strain swr1, stronger effect = lower value 1.07 | locus YDR335W, strain msn5, stronger effect = lower value 1.05 | locus YDR388W, stronger effect = lower value 0.992 | locus YDR392W, strain spt3, stronger effect = lower value 1.04 | locus YDR502C, strain sam2, stronger effect = lower value 0.993 | locus YEL003W, strain gim4, stronger effect = lower value 1.04 | locus YEL037C, strain rad23, stronger effect = lower value 1.05 | locus YEL061C, strain CIN8 (second series), stronger effect = lower value 1.05 | locus YEL061C, strain CIN8, stronger effect = lower value 0.981 | locus YER015W, strain faa2, stronger effect = lower value 1.04 | locus YER016W, strain bim1, stronger effect = lower value 1.03 | locus YER110C, stronger effect = lower value 0.992 | locus YER111C, strain swi4, stronger effect = lower value 1.07 | locus YER155C, strain BEM2 (second series), stronger effect = lower value 1.09 | locus YER155C, strain BEM2, stronger effect = lower value 0.998 | locus YER167W, strain BCK2, stronger effect = lower value 0.984 | locus YFR010W, strain ubp6, stronger effect = lower value 1.08 | locus YGL078C, strain dbp3, stronger effect = lower value 0.99 | locus YGL086W, strain mad1, stronger effect = lower value 0.997 | locus YGL167C, strain pmr1, stronger effect = lower value 1.04 | locus YGL173C, strain kem1, stronger effect = lower value 1.03 | locus YGL227W, strain vid30, stronger effect = lower value 1.08 | locus YGL240W, strain doc1, stronger effect = lower value 1.03 | locus YGL248W, strain PDE1, stronger effect = lower value 0.987 | locus YGL253W, strain hxk2, stronger effect = lower value 1.05 | locus YGR135W, strain pre9, stronger effect = lower value 0.992 | locus YGR229C, strain SMI1, stronger effect = lower value 0.982 | locus YGR252W, strain gcn5, stronger effect = lower value 0.944 | locus YHR013C, strain ard1, stronger effect = lower value 1.02 | locus YHR027C, strain rpn1, stronger effect = lower value 1.03 | locus YHR030C, strain SLT2, stronger effect = lower value 0.984 | locus YHR079C, strain IRE1 (second series), stronger effect = lower value 0.996 | locus YHR094C, strain hxt1, stronger effect = lower value 0.988 | locus YHR129C, strain ARP1, stronger effect = lower value 0.996 | locus YHR142W, strain chs7, stronger effect = lower value 1.07 | locus YHR200W, strain rpn10, stronger effect = lower value 0.988 | locus YIL066C, strain RNR3, stronger effect = lower value 0.907 | locus YIL073C, strain SPO22, stronger effect = lower value 1.02 | locus YIL125W, strain kgd1, stronger effect = lower value 0.99 | locus YIR030C, strain dcg1, stronger effect = lower value 1.01 | locus YJL092W, strain hpr5, stronger effect = lower value 1.07 | locus YJL095W, strain BCK1 (second series), stronger effect = lower value 1.03 | locus YJL095W, strain BCK1, stronger effect = lower value 1.06 | locus YJL115W, strain asf1, stronger effect = lower value 1.08 | locus YJL129C, strain trk1, stronger effect = lower value 1.07 | locus YJL134W, strain LCB3, stronger effect = lower value 0.98 | locus YJL154C, strain vps35, stronger effect = lower value 1.05 | locus YJL164C, strain tpk1, stronger effect = lower value 1.02 | locus YJL166W, strain qcr8, stronger effect = lower value 1.02 | locus YJL168C, strain set2, stronger effect = lower value 0.989 | locus YJL187C, strain SWE1 (second series), stronger effect = lower value 1.01 | locus YJL187C, strain SWE1, stronger effect = lower value 1.02 | locus YJR043C, strain POL32, stronger effect = lower value 0.929 | locus YKL009W, strain mrt4, stronger effect = lower value 0.994 | locus YKL068W, stronger effect = lower value 0.981 | locus YKL085W, strain MDH1 (second series), stronger effect = lower value 0.996 | locus YKL085W, strain MDH1, stronger effect = lower value 0.996 | locus YKL160W, strain elf1, stronger effect = lower value 1.02 | locus YKR001C, strain vps1, stronger effect = lower value 0.992 | locus YKR091W, strain srl3, stronger effect = lower value 1.03 | locus YLL001W, strain dnm1, stronger effect = lower value 1.05 | locus YLL026W, stronger effect = lower value 1.02 | locus YLL041C, strain sdh2, stronger effect = lower value 1.03 | locus YLR027C, strain aat2, stronger effect = lower value 1.03 | locus YLR039C, strain RIC1, stronger effect = lower value 0.981 | locus YLR058C, strain SHM2, stronger effect = lower value 0.971 | locus YLR102C, strain apc9, stronger effect = lower value 0.993 | locus YLR221C, strain rsa3, stronger effect = lower value 1.03 | locus YLR258W, strain gsy2, stronger effect = lower value 1.03 | locus YLR262C, strain YPT6 (second series), stronger effect = lower value 0.986 | locus YLR262C, strain YPT6, stronger effect = lower value 1.01 | locus YLR268W, strain sec22, stronger effect = lower value 0.999 | locus YLR320W, strain mms22, stronger effect = lower value 1.04 | locus YLR330W, strain CHS5, stronger effect = lower value 0.99 | locus YLR342W, strain FKS1 (second series), stronger effect = lower value 0.918 | locus YLR342W, strain FKS1, stronger effect = lower value 1.04 | locus YLR357W, strain rsc2, stronger effect = lower value 1.12 | locus YLR370C, strain arc18, stronger effect = lower value 1.06 | locus YLR371W, strain rom2, stronger effect = lower value 0.981 | locus YLR384C, strain iki3, stronger effect = lower value 1.03 | locus YLR418C, strain cdc73, stronger effect = lower value 0.997 | locus YML016C, strain PPZ1, stronger effect = lower value 0.973 | locus YML032C, strain rad52, stronger effect = lower value 0.983 | locus YML120C, strain ndi1, stronger effect = lower value 1.03 | locus YML124C, strain tub3, stronger effect = lower value 0.991 | locus YMR058W, strain fet3, stronger effect = lower value 1.08 | locus YMR078C, strain ctf18, stronger effect = lower value 0.979 | locus YMR125W, strain sto1, stronger effect = lower value 1.09 | locus YMR129W, stronger effect = lower value 1.05 | locus YMR205C, strain PFK2, stronger effect = lower value 1.05 | locus YMR223W, strain ubp8, stronger effect = lower value 0.997 | locus YMR231W, strain pep5, stronger effect = lower value 1.05 | locus YMR263W, strain SAP30, stronger effect = lower value 1 | locus YMR307W, strain GAS1, stronger effect = lower value 0.965 | locus YNL067W, strain RPL9B, stronger effect = lower value 1.06 | locus YNL071W, strain lat1, stronger effect = lower value 1.02 | locus YNL153C, strain GIM3, stronger effect = lower value 1.02 | locus YNL209W, strain ssb2, stronger effect = lower value 1.03 | locus YNL233W, strain BNI4, stronger effect = lower value 1.05 | locus YNL248C, strain rpa49, stronger effect = lower value 1.07 | locus YNL250W, strain rad50, stronger effect = lower value 0.972 | locus YNL271C, strain bni1, stronger effect = lower value 0.988 | locus YNL298W, strain CLA4, stronger effect = lower value 0.98 | locus YNL307C, strain MCK1, stronger effect = lower value 0.988 | locus YNL322C, strain KRE1 (second series), stronger effect = lower value 1.04 | locus YNR049C, strain mso1, stronger effect = lower value 1.06 | locus YNR052C, strain pop2, stronger effect = lower value 0.998 | locus YOL012C, strain htz1 1.22 | locus YOL147C, strain pex11, stronger effect = lower value 0.995 | locus YOR001W, strain rrp6, stronger effect = lower value 1.03 | locus YOR061W, strain CKA2, stronger effect = lower value 0.953 | locus YOR069W, strain VPS5, stronger effect = lower value 0.985 | locus YOR070C, strain gyp1, stronger effect = lower value 1.02 | locus YOR080W, strain dia2, stronger effect = lower value 1.04 | locus YOR083W, strain WHI5, stronger effect = lower value 1.01 | locus YOR106W, strain vam3, stronger effect = lower value 1.02 | locus YOR136W, strain idh2, stronger effect = lower value 1 | locus YOR144C, strain elg1, stronger effect = lower value 0.999 | locus YOR184W, strain ser1, stronger effect = lower value 0.985 | locus YOR265W, strain rbl2, stronger effect = lower value 1.03 | locus YOR270C, strain vph1, stronger effect = lower value 1.16 | locus YOR290C, strain snf2, stronger effect = lower value 1.04 | locus YOR316C, strain cot1, stronger effect = lower value 0.994 | locus YPL051W, strain arl3, stronger effect = lower value 1 | locus YPL055C, strain LGE1, stronger effect = lower value 0.959 | locus YPL078C, strain atp4, stronger effect = lower value 1.05 | locus YPL106C, strain sse1, stronger effect = lower value 1.06 | locus YPL240C, strain hsp82, stronger effect = lower value 1.02 | locus YPL241C, strain CIN2, stronger effect = lower value 0.984 | locus YPR119W, strain clb2, stronger effect = lower value 0.988 | locus YPR141C, strain kar3, stronger effect = lower value 0.989 | locus YPR163C, strain tif3, stronger effect = lower value 0.977 | locus YPR167C, strain met16, stronger effect = lower value 0.992 | strain wtn01, stronger effect = lower value 0.976

Source: PubChem BioAssay AID1159580 (chemical genetic matrix, 2015)
